Bioassay records: PubChem, The Scripps Research Institute Molecular Screening Center
The list is not random: actives were taken first. Their share in the collection is about 3.5%.
MITF inh: human MITF inhibition, primary screen. O75030. AlphaScreen MITF homodimerization, bead proximity signal. inhibition, % at 2.6 µM. 650,000 compounds, 0.91% hits. AID 1259374; in the data active means inhibition above about 50%;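 further: 0% = vehicle wells with protein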
Target sequence (O75030 whole entry, looked up): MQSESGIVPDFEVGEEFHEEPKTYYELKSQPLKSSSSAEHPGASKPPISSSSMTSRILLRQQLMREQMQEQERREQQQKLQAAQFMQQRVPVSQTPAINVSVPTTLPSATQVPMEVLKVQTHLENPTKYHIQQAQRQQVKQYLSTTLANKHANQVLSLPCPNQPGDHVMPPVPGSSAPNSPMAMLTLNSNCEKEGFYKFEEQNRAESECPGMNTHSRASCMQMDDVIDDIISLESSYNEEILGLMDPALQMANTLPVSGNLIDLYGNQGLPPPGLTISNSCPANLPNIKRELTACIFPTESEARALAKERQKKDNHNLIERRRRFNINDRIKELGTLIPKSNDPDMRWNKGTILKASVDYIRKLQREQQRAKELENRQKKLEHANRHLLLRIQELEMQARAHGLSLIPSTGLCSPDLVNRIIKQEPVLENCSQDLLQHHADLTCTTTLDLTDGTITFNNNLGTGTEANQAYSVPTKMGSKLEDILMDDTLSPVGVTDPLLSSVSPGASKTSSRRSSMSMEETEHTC
GPR151 activ: activators of human GPR151; 650,000 compounds, 1% hits; activation, % at 11.2 µM; Q8TDV0; AID 1508602; PathHunter beta-arrestin GPR151 cells, luminescence; in the data active means activation above about 4.9%;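 further: 0% = median of compound wells and 100% = cells with positive control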
TEAD-YAP block: TEAD-YAP interaction inhibition; HEK-TIYL cells, TEAD-Gal4/YAP UAS-luciferase luminescence; inhibition, % at 9.12 µM; 640,000 compounds, 1.4% hits; AID 1259422; in the data active means inhibition above about 32%;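 further: 0% = median of test compound wells and 100% = reference inhibitor wells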
FBW7 activator: human FBW7 E3 ligase activation, primary screen; Q969H0; AlphaScreen FBW7–phospho-cyclin E peptide binding, activator screen; normalized activity (activation), % at 26.1 µM; 650,000 compounds, 0.13% hits; in the data active means normalized activity above about 1.9%;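 further: purified mutant Fbw7 with reduced substrate affinity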
GPR151 conf act: confirmation of human GPR151 activators; shares compounds with GPR151 activ; GPR151 PathHunter beta-arrestin cells, luminescence, 90 min; % of EA-reagent control over plate median; activation, % at 11.2 µM; 6,700 tested, under 10 active;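 active means mean percent activation across replicates above the confirmation screen cutoff of 4.91%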
GPR119 counter: GPR119 activation, counter-screen for GPR151 activators. activation, % at 11.2 µM. shares compounds with GPR151 activ. GPR119 PathHunter beta-arrestin cells, luminescence, 90 min; 0 = compound-well median, 100 = enzyme-acceptor control. 6,700 compounds, 0.3% hits;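 active means mean percent activation in the counterscreen above 29.09%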;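 further: counterscreen on off-target GPR119 to flag nonselective hits from the GPR151 activator screen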
The depositor's hits bear a star; / = not tested or not shown; ! = not active in a repeat.

SMILES | MITF inh | GPR151 activ | TEAD-YAP block | FBW7 activator | GPR151 conf act | GPR119 counter
CC(=O)N(C)c1ccc(NC(=O)COc2cc(C)cc(C)c2)cc1 | -4 | 4.9* | -2 | 0 | -1 | -10
Cc1cccc(N2CCN(S(=O)(=O)c3ccc4c(c3)C(C)(C)C(=O)N4C)CC2)c1C | 32 | 0 | 5 | 0 | / | /
CN1C(=O)C(C)(C)c2cc(S(=O)(=O)N3CCN(c4ccccc4F)CC3)ccc21 | 1 | 5.1* | -9 | 0 | 0 | 5
COc1ccc(N(CC(=O)Nc2cccc(Cl)c2C)S(C)(=O)=O)cc1OC | 15 | 0 | -7 | 0 | / | /
Cc1cc(S(=O)(=O)N2CCN(c3ccc(F)cc3)CC2)c(Cl)cc1Cl | 5 | 5.3* | -11 | 0 | 1 | 5
CCSc1ccccc1C(=O)Nc1ccncc1 | 19 | 5.0* | -5 | 0 | 0 | -5
CC(C)=CC[C@@H](O)C1=CC(=O)c2c(O)ccc(O)c2C1=O | 75*! | 10.0*! | 8 | 0 | 0 | 2
CCOc1ccccc1NC(=O)c1ccccc1NS(=O)(=O)c1ccccc1 | -18 | 5.9* | 2 | 0 | 2 | 13
N#Cc1ccc(NC(=O)COC(=O)CCC(=O)c2ccc3c(c2)OCCO3)cc1 | -2 | 11* | -3 | 0 | 6.8* | 10
CCOC(=O)c1ccccc1NC(=O)CN(c1ccc(Cl)c(Cl)c1)S(C)(=O)=O | 21 | 18* | 6 | 0 | -1 | -14
COc1ccc(NC(=O)C(=O)NNC(=O)c2cccc(OC)c2)cc1 | -6 | 6.1* | -3 | 0 | 0 | 4
COc1ccc(CNC(=O)C(=O)Nc2ccccc2Br)cc1 | 16 | -1 | -5 | 0 | / | /
O=C(Nc1ccc(Cl)cc1)c1ccc(N2CC3CC(C2)c2cccc(=O)n2C3)c(NC(=O)c2cc3ccccc3oc2=O)c1 (centres undefined) | 4 | 0 | 1 | 0 | / | /
COc1ccc(N2CCN(C(=O)c3ccc(OC(C)=O)cc3)CC2)cc1 | 14 | -1 | -1 | 0 | / | /
CCOc1cc(C2Nc3ccccc3NC3=C2C(=O)CC(c2ccc(OC)cc2)C3)cc(Cl)c1O (centres undefined) | 1 | 4.9* | -15 | 0 | 1 | 14
CN1/C(=C\C(=O)COC(=O)c2ccc(Br)o2)C(C)(C)c2ccccc21 | 9 | 1 | 6 | 0 | / | /
O=C(CC(=O)N/N=C/c1c(F)cccc1Cl)NCCc1ccccc1 | -5 | 5.6* | 0 | 0 | 1 | 0
COC(=O)c1ccccc1OCCOCCOc1cccc2cccnc12 | 1 | 1 | -7 | 0 | / | /
O=C(CCn1c(SCc2ccccc2Cl)nc2ccccc2c1=O)N1CCN(c2ccccc2)CC1 | 4 | -1 | -10 | 0 | / | /
CCSc1ccccc1C(=O)Nc1ccc(S(=O)(=O)N2CCOCC2)cc1 | -1 | 6.5* | 9 | 1 | 0 | -1
CCOc1ccccc1-n1nnnc1SCC(=O)NC(C)(C)C | -1 | 6.9* | 3 | 0 | 1 | 2
Cc1cccc(OCC(=O)Nc2cccc(C(=O)O)c2C)c1 | -7 | 6.0* | -10 | 0 | 0 | 5
CCOc1ccc(/C=C(/C#N)c2nc(-c3ccc(Br)cc3)cs2)c(OCC)c1 | 0 | 0 | 5 | 0 | / | /
COC(=O)c1ccccc1NC(=O)CN(c1ccccc1OC)S(C)(=O)=O | -19 | -1 | -1 | 0 | / | /
O=c1nc(SCc2c(F)cccc2Cl)c2c(n1CCCO)CCCC2 | 6 | 5.1* | -14 | 0 | 0 | -9
SMILES | MITF inh | GPR151 activ | TEAD-YAP block | FBW7 activator | GPR151 conf act | GPR119 counter
CC(C)C(c1nnnn1Cc1ccc(F)cc1)N1CCN(C2CCCC2)CC1 (centres undefined) | 17 | -1 | 4 | 0 | / | /
Cc1ccc2nc(Cl)c(C3CC(c4ccc(Br)cc4)=NN3S(C)(=O)=O)cc2c1 (centres undefined) | 8 | 5.1* | -3 | 0 | -1 | 3
CSc1ccc(NC(=O)C2CC23CCN(Cc2cccs2)CC3)cc1 (centres undefined) | -3 | 2 | -3 | 0 | / | /
COc1ccc(-c2csc(/C(C#N)=C/Nc3ccc(C(N)=O)cc3)n2)cc1OC | -9 | 1 | 0 | 0 | / | /
N#C/C(=C\Nc1ccccc1F)c1nc(-c2cc3cc([N+](=O)[O-])ccc3oc2=O)cs1 | 2 | 11* | 0 | 0 | 0 | 10
CCOC(=O)c1ccccc1NC(=O)CN(c1ccccc1F)S(C)(=O)=O | -15 | 5.0* | 4 | 0 | 0 | 3
CC1(C2CCN(C(=O)Cc3ccsc3)CC2)NC(=O)N(C2Cc3ccccc3C2)C1=O (centres undefined) | -6 | 0 | 10 | 0 | / | /
Cc1ccc(OCC(=O)Nc2cccc(O)c2)cc1C | 8 | 0 | 1 | 0 | / | /
CCC(C)Nc1c([N+](=O)[O-])cc(C(=O)O)cc1[N+](=O)[O-] (centres undefined) | 6 | 0 | 3 | 0 | / | /
O=C(Nc1ccccc1I)c1cnccn1 | 15 | 2 | -13 | 0 | / | /
C/C(=C/c1ccccc1)C(=O)Nc1ccc(S(N)(=O)=O)cc1 | -3 | 5.0* | -44 | 0 | 0 | -8
CCCCCOc1ccc(NC(=O)c2ccc(C(=O)Nc3ccc(OCCCCC)cc3)nc2)cc1 | 2 | 0 | -8 | 1 | / | /
COC(=O)c1sccc1S(=O)(=O)Nc1ccc(C)c(F)c1 | 4 | -1 | 7 | 1 | / | /
CCOc1cc(Br)c(/C=C/C(=O)O)cc1OC | 10 | 5.3* | -1 | 0 | 0 | -7
COc1ccc(NC(=O)C(=O)N/N=C/c2ccc(OC)cc2OC)cc1 | 10 | 0 | -1 | 0 | / | /
CCC(Nc1c([N+](=O)[O-])cc(C(F)(F)F)cc1[N+](=O)[O-])C(=O)O (centres undefined) | -4 | 6.0* | 4 | 0 | 0 | 7
CCc1ccc(NC(=O)C(=O)NNC(=O)c2cccc(OC)c2)cc1 | 14 | -1 | 9 | 0 | / | /
Cc1ccc2oc(C(=O)NCCc3ccc(S(N)(=O)=O)cc3)c(C)c2c1 | 14 | -2 | 9 | 1 | / | /
Cc1ccc(N(CC(=O)Nc2cccc(Cl)c2C)S(C)(=O)=O)cc1C | -18 | 5.3* | 2 | 0 | 0 | 6
Cc1ccc(N(CC(=O)Nc2ccccc2F)S(C)(=O)=O)cc1Cl | 6 | 15* | 13 | 0 | 0 | -11
CCN1CCN(C(=O)CN(C)S(=O)(=O)c2ccc(Cl)cc2)CC1 | 8 | 20* | -1 | 0 | 0 | -2
O=C(Nc1ccc2c(c1)CN(Cc1cnc(-c3ccccc3)s1)CC2)C1CCCO1 (centres undefined) | -13 | 5.2* | 3 | 0 | 0 | 2
O=C(Nc1ccc2c(c1)CN(Cc1cccnc1)CC2)C1CCCO1 (centres undefined) | 12 | 0 | 0 | 0 | / | /
O=C(Cc1cn(-c2ccc(Cl)nn2)c2ccccc12)NCCN1CCOCC1 | -4 | 7.8* | 3 | 0 | 4 | -3
